# Laboratory results as given in PubChem BioAssay (Tox21).
# Where “and” joins values, the source holds several entries; their conditions need not be identical. Identical values can stand only once. Records with an inconclusive call do not appear. Entries that show only a call come without a potency. A structure can be active in one record and inactive in another. Calls of active or inactive are those of the source. Calls follow the shape of the dose curve; as a rule, active = well fitted curve in the direction sought with a large enough effect in the repeat runs; inconclusive = weak or mixed curves; inactive = no such curve, though single readings can be large; an effect the other way counts as inactive or inconclusive.
# Legend:
# [1] = qHTS RealTime-Glo MT Cell Viability Assay in HepG2 cells - 8 hour (AID 1224873); also: nearly all actives have a fitted effect of over 55% in size
# Summary of the method: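 HepG2 cells (600/well) mixed with RealTime-Glo MT reagent, settled 5 h at 37 C/5% CO2 before compound addition. Nonlytic NanoLuc luminescence from viable-cell prosubstrate reduction read repeatedly during 40 h treatment at 37 C.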
# [2] = A CellTox Green Cytotoxicity Assay to monitor cytotoxicity in HEK293 cells - 24 hour (AID 1224875); also: nearly all actives have a fitted effect of over 45% in size; also: potency is read from the fitted curve at half-maximal effect
# Summary of the method: (§1)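 Fluorescence intensity, read at 0, 8, 16, 24, 32 and 40 h of compound treatment, reflected dye binding to DNA of dead HEK293 cells; compounds (23 nL, DMSO) were added 5 h after plating cells with reagent.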
# [3] = A CellTox Green Cytotoxicity Assay to monitor cytotoxicity in HepG2 cells - 16 hour (AID 1224876); also: nearly all actives have a fitted effect of over 45% in size; also: potency is read from the fitted curve at half-maximal effect
# Summary of the method: (§2)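 Using 1536-well format, dye-containing HepG2 suspension was seeded, allowed 5 h at 37 C/5% CO2, dosed by pintool with compounds, positive and negative controls, and imaged for fluorescence across 40 h.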
# [4] = qHTS RealTime-Glo MT Cell Viability Assay in HepG2 cells - 32 hour (AID 1224877); also: nearly all actives have a fitted effect of over 55% in size; also: potency is read from the fitted curve at half-maximal effect
# Summary of the method: (§3)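 HepG2 suspension premixed with RealTime-Glo reagents is plated at 600 cells per well and left 5 h at 37 C/5% CO2. Compounds in DMSO then go in, and bioluminescence reflecting viable cell number is recorded over 40 h.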
# [5] = A CellTox Green Cytotoxicity Assay to monitor cytotoxicity in HepG2 cells - 24 hour (AID 1224878); also: nearly all actives have a fitted effect of over 45% in size; also: potency is read from the fitted curve at half-maximal effect
# Summary of the method: as §2
# [6] = A CellTox Green Cytotoxicity Assay to monitor cytotoxicity in HepG2 cells - 40 hour (AID 1224879); also: nearly all actives have a fitted effect of over 40% in size; also: potency is read from the fitted curve at half-maximal effect
# Summary of the method: as §2
# [7] = qHTS RealTime-Glo MT Cell Viability Assay in HEK293 cells - 0 hour (AID 1224880); also: top concentration of the series differs between compounds; nearly all actives have a fitted effect of over 45% in size
# Summary of the method: (§4)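 Viable HEK293 cells reduce a cell-permeant prosubstrate; the product diffuses out and is consumed by NanoLuc in the medium to give light. Compounds went in after a 5 h incubation and plates were read over the treatment course.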
# [8] = A CellTox Green Cytotoxicity Assay to monitor cytotoxicity in HepG2 cells - 0 hour (AID 1224882); also: nearly all actives have a fitted effect of over 35% in size
# Summary of the method: as §2
# [9] = A CellTox Green Cytotoxicity Assay to monitor cytotoxicity in HepG2 cells - 32 hour (AID 1224883); also: nearly all actives have a fitted effect of over 50% in size; also: potency is read from the fitted curve at half-maximal effect
# Summary of the method: as §2
# [10] = A CellTox Green Cytotoxicity Assay to monitor cytotoxicity in HEK293 cells - 8 hour (AID 1224884); also: nearly all actives have a fitted effect of over 35% in size; also: potency is read from the fitted curve at half-maximal effect
# Summary of the method: as §1
# [11] = A CellTox Green Cytotoxicity Assay to monitor cytotoxicity in HEK293 cells - 16 hour (AID 1224888); also: nearly all actives have a fitted effect of over 35% in size
# Summary of the method: as §1
# [12] = qHTS RealTime-Glo MT Cell Viability Assay in HepG2 cells - 0 hour (AID 1224889); also: nearly all actives have a fitted effect of over 50% in size; also: potency is read from the fitted curve at half-maximal effect
# Summary of the method: as §3
# [13] = A CellTox Green Cytotoxicity Assay to monitor cytotoxicity in HepG2 cells - 8 hour (AID 1224890); also: nearly all actives have a fitted effect of over 45% in size
# Summary of the method: as §2
# [14] = A CellTox Green Cytotoxicity Assay to monitor cytotoxicity in HEK293 cells - 40 hour (AID 1224871); also: nearly all actives have a fitted effect of over 45% in size; also: potency is read from the fitted curve at half-maximal effect
# Summary of the method: as §1
# [15] = qHTS RealTime-Glo MT Cell Viability Assay in HEK293 cells - 40 hour (AID 1224874); details: RealTime-Glo luminescence; max response: stronger effect = lower value; also: nearly all actives have a fitted effect of over 50% in size; also: potency is read from the fitted curve at half-maximal effect
# Summary of the method: as §4
# [16] = qHTS RealTime-Glo MT Cell Viability Assay in HEK293 cells - 24 hour (AID 1224886); also: nearly all actives have a fitted effect of over 50% in size; also: potency is read from the fitted curve at half-maximal effect
# Summary of the method: (§5)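 Reads taken at 0, 8, 16, 24, 32 and 40 h from the same wells. HEK293 cells (600/well) carried RealTime-Glo reagents from seeding, with compound added after a 5 h settle at 37 C.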
# [17] = qHTS RealTime-Glo MT Cell Viability Assay in HEK293 cells - 16 hour (AID 1224872); also: nearly all actives have a fitted effect of over 50% in size; also: potency is read from the fitted curve at half-maximal effect
# Summary of the method: as §5
# [18] = A CellTox Green Cytotoxicity Assay to monitor cytotoxicity in HEK293 cells - 32 hour (AID 1224881); also: nearly all actives have a fitted effect of over 40% in size; also: potency is read from the fitted curve at half-maximal effect
# Summary of the method: as §1
# [19] = qHTS RealTime-Glo MT Cell Viability Assay in HepG2 cells - 16 hour (AID 1224885); also: nearly all actives have a fitted effect of over 50% in size
# Summary of the method: as §3
# [20] = qHTS RealTime-Glo MT Cell Viability Assay in HEK293 cells - 8 hour (AID 1224887); also: nearly all actives have a fitted effect of over 50% in size; also: potency is read from the fitted curve at half-maximal effect
# Summary of the method: as §4
compound,measurement,setting,value
O=C(Nc1ccccc1SSc1ccccc1NC(=O)c1ccccc1)c1ccccc1,Potency,[1],inactive
same,Potency,[2],inactive
same,Potency,[3],inactive
same,Potency,[4],inactive and 49 µM (active)
same,Potency,[5],inactive and 54.9 µM (active)
same,Potency,[6],49 µM (active)
same,Potency,[7],inactive
same,Potency,[8],inactive
same,Potency,[9],49 µM (active)
same,Potency,[10],inactive
same,Potency,[11],inactive
same,Potency,[12],inactive
same,Potency,[13],inactive
C=CC(=O)OCCCCCCOC(=O)C=C,Potency,[14],54.9 µM (active)
same,Potency,[15],49.6 µM (active) and 43.6 µM (active)
same,Potency,[3],inactive
same,Potency,[6],inactive and 54.9 µM (active)
same,Potency,[7],inactive
same,Potency,[8],inactive
same,Potency,[9],inactive
same,Potency,[10],inactive
same,Potency,[16],43.6 µM (active)
same,Potency,[11],inactive
same,Potency,[13],inactive
Oc1c(Cl)cc(Cl)c(Cl)c1Cc1c(O)c(Cl)cc(Cl)c1Cl,Potency,[14],48.9 µM (active) and 49 µM (active) and inactive
same,Potency,[17],inactive
same,Potency,[1],inactive
same,Potency,[15],2.45 µM (active) and 3.89 µM (active)
same,Potency,[3],inactive and 43.6 µM (active)
same,Potency,[5],inactive and 38.9 µM (active)
same,Potency,[6],21.8 µM (active) and 38.9 µM (active)
same,Potency,[7],inactive
same,Potency,[18],54.8 µM (active) and 49 µM (active) and inactive
same,Potency,[8],inactive
same,Potency,[9],inactive and 38.9 µM (active)
same,Potency,[10],inactive
same,Potency,[19],inactive
same,Potency,[16],3.88 µM (active)
same,Potency,[20],inactive
same,Potency,[11],inactive
same,Potency,[12],inactive
same,Potency,[13],inactive
NC(=Nc1ccccc1)Nc1ccccc1,Potency,[14],inactive
same,Potency,[17],inactive
same,Potency,[1],inactive
same,Potency,[2],inactive
same,Potency,[3],inactive
same,Potency,[6],inactive
same,Potency,[8],inactive
same,Potency,[9],inactive
same,Potency,[10],inactive
same,Potency,[19],inactive
same,Potency,[20],inactive
same,Potency,[11],inactive
same,Potency,[12],inactive
same,Potency,[13],inactive
Nc1nc(=S)c2[nH]cnc2[nH]1,Potency,[14],inactive
same,Potency,[17],inactive
same,Potency,[1],inactive
same,Potency,[15],21.3 µM (active) and 19.5 µM (active) and 26.8 µM (active)
same,Potency,[2],inactive
same,Potency,[3],inactive
same,Potency,[6],inactive
same,Potency,[7],inactive
same,Potency,[8],inactive
same,Potency,[9],inactive
same,Potency,[10],inactive
same,Potency,[16],21.9 µM (active)
same,Potency,[20],inactive
same,Potency,[11],inactive
same,Potency,[12],inactive
same,Potency,[13],inactive
c1ccc2n[nH]nc2c1,Potency,[14],inactive
same,Potency,[17],inactive
same,Potency,[1],inactive
same,max response,[15],10.2% (inactive) and 5.87% (inactive)
same,Potency,[2],inactive
same,Potency,[3],inactive
same,Potency,[6],inactive
same,Potency,[7],inactive
same,Potency,[18],inactive
same,Potency,[8],inactive
same,Potency,[9],inactive
same,Potency,[10],9.5 µM (active) and inactive
same,Potency,[19],inactive
same,Potency,[16],inactive
same,Potency,[20],inactive
same,Potency,[11],inactive
same,Potency,[12],inactive
same,Potency,[13],inactive
COc1ccc(CCN(C)CCCC(C#N)(c2ccc(OC)c(OC)c2)C(C)C)cc1OC (stereo unspecified),Potency,[14],inactive
same,Potency,[2],inactive
same,Potency,[3],inactive
same,Potency,[6],48.9 µM (active)
same,Potency,[18],inactive
same,Potency,[8],inactive
same,Potency,[9],54.8 µM (active)
same,Potency,[10],inactive
same,Potency,[11],inactive
same,Potency,[13],inactive
[Cl][In]([Cl])[Cl],Potency,[14],inactive
same,Potency,[17],inactive
same,Potency,[1],inactive
same,Potency,[2],inactive
same,Potency,[3],inactive
same,Potency,[4],inactive
same,Potency,[5],inactive
same,Potency,[6],inactive
same,Potency,[7],inactive
same,Potency,[18],inactive
same,Potency,[8],inactive
same,Potency,[9],inactive
same,Potency,[19],inactive
same,Potency,[20],inactive
same,Potency,[11],inactive
same,Potency,[13],inactive
Cc1ccc(S(=O)(=O)Oc2ccc(N=Nc3ccc(-c4ccc(N=Nc5c(O)ccc6cc(S(=O)(=O)O)cc(S(=O)(=O)O)c56)c(C)c4)cc3C)cc2)cc1,Potency,[14],inactive
same,Potency,[17],inactive
same,max response,[15],-0.0985% (inactive)
same,Potency,[2],inactive
same,Potency,[3],inactive
same,Potency,[5],inactive
same,Potency,[6],inactive
same,Potency,[18],inactive
same,Potency,[8],inactive
same,Potency,[9],inactive
same,Potency,[10],inactive
same,Potency,[16],inactive
same,Potency,[20],inactive
same,Potency,[11],inactive
same,Potency,[13],inactive
CCCCCC(=O)O[C@]1(C(C)=O)CC[C@H]2[C@@H]3CCC4=CC(=O)CC[C@]4(C)[C@H]3CC[C@@]21C,Potency,[14],inactive
same,Potency,[15],24.4 µM (active)
same,Potency,[2],inactive
same,Potency,[3],inactive
same,Potency,[4],inactive
same,Potency,[5],inactive
same,Potency,[6],inactive
same,Potency,[7],inactive
same,Potency,[18],inactive
same,Potency,[8],inactive
same,Potency,[9],inactive
same,Potency,[10],inactive
same,Potency,[16],24.4 µM (active)
same,Potency,[20],inactive
same,Potency,[11],inactive
same,Potency,[12],4.34 µM (active)
same,Potency,[13],inactive
BrC1CCC(Br)C(Br)CCC(Br)C(Br)CCC1Br (stereo unspecified),Potency,[14],inactive
same,Potency,[17],inactive
same,max response,[15],-14.3% (inactive)
same,Potency,[2],inactive
same,Potency,[3],inactive
same,Potency,[5],inactive
same,Potency,[6],inactive
same,Potency,[7],inactive
same,Potency,[8],inactive
same,Potency,[9],inactive
same,Potency,[10],inactive
same,Potency,[16],inactive
same,Potency,[20],inactive
same,Potency,[11],inactive
same,Potency,[13],inactive
CC(C)(C)c1cc(C(C)(C)C)c(O)c(C(C)(C)C)c1,Potency,[14],54.9 µM (active) and 34.7 µM (active)
same,Potency,[17],inactive
same,Potency,[1],inactive
same,max response,[15],-7.81% (inactive)
same,Potency,[2],54.9 µM (active) and 38.9 µM (active)
same,Potency,[5],54.9 µM (active)
same,Potency,[6],49 µM (active)
same,Potency,[7],inactive
same,Potency,[18],54.9 µM (active) and 34.7 µM (active)
same,Potency,[8],inactive
same,Potency,[10],inactive
same,Potency,[16],inactive
same,Potency,[20],inactive
same,Potency,[13],inactive
CCc1ccc(C(c2ccc(CC)cc2)C(Cl)Cl)cc1,Potency,[1],inactive
same,Potency,[3],inactive
same,Potency,[4],inactive
same,Potency,[5],inactive
same,Potency,[6],inactive
same,Potency,[7],inactive
same,Potency,[8],inactive
same,Potency,[9],inactive
same,Potency,[10],inactive
same,Potency,[19],inactive
same,Potency,[20],inactive
same,Potency,[11],inactive
same,Potency,[13],inactive
CCC(C)(C)C(=O)O[C@H]1C[C@@H](C)C=C2C=C[C@H](C)[C@H](CC[C@@H]3C[C@@H](O)CC(=O)O3)[C@H]21,Potency,[14],inactive
same,Potency,[2],inactive
same,Potency,[3],inactive and 21.3 µM (active)
same,Potency,[6],24.5 µM (active) and 9.52 µM (active)
same,Potency,[8],inactive
same,Potency,[9],38.9 µM (active) and 9.52 µM (active)
same,Potency,[10],inactive
same,Potency,[11],inactive
same,Potency,[13],inactive
COC(=O)[C@H]1[C@H]2C[C@@H]3c4[nH]c5cc(OC)ccc5c4CCN3C[C@H]2C[C@@H](OC(=O)c2cc(OC)c(OC)c(OC)c2)[C@@H]1OC,Potency,[14],inactive
same,Potency,[17],4.89 µM (active) and 5.65 µM (active) and 4.77 µM (active)
same,Potency,[15],4.36 µM (active) and 7.98 µM (active) and 8.49 µM (active)
same,Potency,[2],inactive
same,Potency,[3],inactive
same,Potency,[5],inactive
same,Potency,[6],43.6 µM (active) and 40 µM (active) and 23.9 µM (active)
same,Potency,[7],inactive
same,Potency,[18],inactive
same,Potency,[8],inactive
same,Potency,[9],inactive
same,Potency,[10],inactive
same,Potency,[16],4.89 µM (active) and 6.34 µM (active) and 8.49 µM (active)
same,Potency,[20],4.89 µM (active) and 6.34 µM (active) and 9.52 µM (active)
same,Potency,[11],inactive
same,Potency,[12],inactive
same,Potency,[13],inactive
